# Inconclusive results are not listed. A call without a number means that no potency is given here. Active and inactive are the calls of the source. Unless noted, calls come from the whole dose curve; as a rule, active = well fitted curve in the direction sought with a large enough effect in the repeat runs; inconclusive = weak or mixed curves; inactive = no such curve, though single readings can be large; an effect the other way counts as inactive or inconclusive.
# How the values were obtained:
# [1] = target: Estrogen receptor beta (Homo sapiens) (UniProt Q92731); assay: qHTS assay to identify small molecule agonists of the estrogen receptor beta (ER-beta) signaling pathway (AID 1259377; active = well fitted activation curve with a large enough effect in the signal ratio in the repeat runs, not every such curve was filed as active; the % refers to the signal ratio)
# Sequence of Estrogen receptor beta (Homo sapiens) (Q92731 whole entry, looked up): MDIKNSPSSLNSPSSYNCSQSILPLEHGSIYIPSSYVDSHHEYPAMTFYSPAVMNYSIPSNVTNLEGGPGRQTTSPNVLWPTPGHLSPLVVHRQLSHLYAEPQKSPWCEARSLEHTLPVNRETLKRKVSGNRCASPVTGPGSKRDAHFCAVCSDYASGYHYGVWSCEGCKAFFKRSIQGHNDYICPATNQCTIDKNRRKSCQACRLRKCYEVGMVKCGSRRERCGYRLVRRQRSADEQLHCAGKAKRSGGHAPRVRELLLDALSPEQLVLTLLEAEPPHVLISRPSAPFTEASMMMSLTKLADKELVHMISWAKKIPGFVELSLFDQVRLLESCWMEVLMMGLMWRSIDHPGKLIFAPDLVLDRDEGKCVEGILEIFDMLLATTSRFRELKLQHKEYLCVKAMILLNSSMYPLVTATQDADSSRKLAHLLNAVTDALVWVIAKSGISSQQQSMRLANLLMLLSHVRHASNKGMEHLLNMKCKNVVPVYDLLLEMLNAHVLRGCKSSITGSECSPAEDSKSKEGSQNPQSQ
# Outline: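 ER-beta-UAS-bla HEK293T (GripTite) cells carrying a UAS-driven beta-lactamase reporter, in medium with 2% charcoal-stripped FBS, were exposed to compounds for 16 hr at 37C; LiveBLAzer B/G FRET substrate was then added and fluorescence read after 2 hours at room temperature.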
# [2] = target: Estrogen receptor beta (Homo sapiens) (UniProt Q92731); assay: qHTS assay to identify small molecule antagonists of the estrogen receptor beta (ER-beta) signaling pathway (AID 1259378; active = well fitted inhibition curve with a large enough effect in the signal ratio in the repeat runs, not every such curve was filed as active; the % refers to the signal ratio; note: potency is the fitted concentration of half-maximal effect)
# Outline: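 ER-beta-UAS-bla HEK293T cells in 2% charcoal-stripped FBS medium treated with compound plus 1nM final 17-beta-estradiol for 16 hr at 37C. Beta-lactamase reporter read by FRET substrate fluorescence after 2 hours at room temperature.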
# [3] = qHTS assay to identify small molecule agonists of the androgen receptor (AR) signaling pathway in the presence of an antagonist - cell viability counter screen (AID 1259379); note: nearly all actives have a fitted effect of over 25% in size; note: potency is the fitted concentration of half-maximal effect
# Outline: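 Fluorescence from CellTiter-Fluor, added after 15 hr and read 1 hr later, gave cell viability. Cells were MDA-kb2 exposed to compounds (15 concentrations) in the presence of 3.0uM nilutamide at 37C, 0% CO2.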
# [4] = qHTS assay to identify small molecule agonists of the estrogen receptor beta (ER-beta) signaling pathway - cell viability counter screen (AID 1259380); note: nearly all actives have a fitted effect of over 30% in size
# Outline: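 Same-well viability counter screen. Cells: ER-beta-UAS-bla HEK293T, plated 6 hr before compound, in 2% charcoal-stripped FBS. Compound exposure 16 hr, 37C; viability by CellTiter-Glo luminescence after 30 min at room temperature.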
# [5] = qHTS assay to identify small molecule antagonists of the estrogen receptor beta (ER-beta) signaling pathway - cell viability counter screen (AID 1259382); note: series mostly up to about 92 µM; nearly all actives have a fitted effect of over 55% in size
# Outline: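 Following a 6 hr plating period, HEK293T cells carrying a UAS-driven beta-lactamase reporter under ER-beta control received compounds and 1nM E2 (final). After 16 hr at 37C and 2 hr substrate loading, CellTiter-Glo luminescence indicated viability.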
# [6] = qHTS assay to identify small molecule agonists or antagonists of the thyroid stimulating hormone receptor (TSHR) signaling pathway - wild type cell line counter screen (AID 1259384; calls by dose curve)
# Outline: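 Wild-type Hek293 cells, 800/well, 18 h at 37C, then compound with Ro20-1724 for 30 min RT. cAMP by HTRF (cAMP-d2/anti-cAMP cryptate), 1 h RT, fluorescence read. 15 concentrations, triplicates.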
# [7] = target: Thyrotropin receptor (Homo sapiens) (UniProt P16473); assay: qHTS assay to identify small molecule antagonists of the thyroid stimulating hormone receptor (TSHR) signaling pathway (AID 1259385; calls by dose curve; note: nearly all actives have a fitted effect of over 20% in size)
# Sequence of Thyrotropin receptor (Homo sapiens) (P16473 whole entry, looked up): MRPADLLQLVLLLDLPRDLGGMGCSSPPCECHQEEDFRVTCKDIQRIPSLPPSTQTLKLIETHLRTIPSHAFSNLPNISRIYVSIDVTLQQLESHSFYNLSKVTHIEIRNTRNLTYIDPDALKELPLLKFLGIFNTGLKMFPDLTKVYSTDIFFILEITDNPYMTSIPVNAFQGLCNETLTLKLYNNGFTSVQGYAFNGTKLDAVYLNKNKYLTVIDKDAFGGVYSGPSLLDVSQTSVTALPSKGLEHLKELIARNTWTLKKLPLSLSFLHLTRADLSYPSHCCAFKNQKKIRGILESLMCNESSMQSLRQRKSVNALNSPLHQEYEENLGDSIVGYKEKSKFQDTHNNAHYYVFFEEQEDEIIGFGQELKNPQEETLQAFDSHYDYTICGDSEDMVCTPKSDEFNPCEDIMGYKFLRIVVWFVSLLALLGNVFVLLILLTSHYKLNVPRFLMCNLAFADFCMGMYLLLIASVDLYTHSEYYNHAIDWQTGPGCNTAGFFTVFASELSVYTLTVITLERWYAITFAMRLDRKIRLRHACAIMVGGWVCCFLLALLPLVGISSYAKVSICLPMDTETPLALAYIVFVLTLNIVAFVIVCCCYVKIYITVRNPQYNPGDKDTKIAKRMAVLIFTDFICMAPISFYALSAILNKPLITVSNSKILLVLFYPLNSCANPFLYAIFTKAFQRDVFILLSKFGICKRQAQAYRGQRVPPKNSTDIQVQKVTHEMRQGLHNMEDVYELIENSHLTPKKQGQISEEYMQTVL
# Outline: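 TSHR-HEK293 cells (800/well) plated 18 h, then compounds with Ro20-1724 and TSH at 1.5 ng/mL final, 30 min at room temperature. cAMP quantified by HTRF (cAMP-d2/anti-cAMP-cryptate, 1 h); 15 concentrations in triplicate.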
# [8] = qHTS assay to identify small molecule agonists of the estrogen receptor alpha (ER-alpha) signaling pathway in the presence of an antagonist - cell viability counter screen (AID 1259386);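 note: cells exposed to compounds for 22 h at 37 °C before the viability read; nearly all actives have a fitted effect of over 30% in size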; note: potency is the fitted concentration of half-maximal effect
# Outline: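 Cells are starved of estrogens for 5 days in charcoal-stripped serum, seeded for 24hr and co-treated with ICI-182,780 (10.0nM final) and test compounds. After 22hr at 37C, viability is read as CellTiter-Fluor fluorescence.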
# [9] = target: Progesterone receptor (Homo sapiens) (UniProt P06401); assay: qHTS assay to identify small molecule agonists of the progesterone receptor (PR) signaling pathway (AID 1346784; calls by dose curve; note: nearly all actives have a fitted effect of over 30% in size)
# Sequence of Progesterone receptor (Homo sapiens) (P06401 whole entry, looked up): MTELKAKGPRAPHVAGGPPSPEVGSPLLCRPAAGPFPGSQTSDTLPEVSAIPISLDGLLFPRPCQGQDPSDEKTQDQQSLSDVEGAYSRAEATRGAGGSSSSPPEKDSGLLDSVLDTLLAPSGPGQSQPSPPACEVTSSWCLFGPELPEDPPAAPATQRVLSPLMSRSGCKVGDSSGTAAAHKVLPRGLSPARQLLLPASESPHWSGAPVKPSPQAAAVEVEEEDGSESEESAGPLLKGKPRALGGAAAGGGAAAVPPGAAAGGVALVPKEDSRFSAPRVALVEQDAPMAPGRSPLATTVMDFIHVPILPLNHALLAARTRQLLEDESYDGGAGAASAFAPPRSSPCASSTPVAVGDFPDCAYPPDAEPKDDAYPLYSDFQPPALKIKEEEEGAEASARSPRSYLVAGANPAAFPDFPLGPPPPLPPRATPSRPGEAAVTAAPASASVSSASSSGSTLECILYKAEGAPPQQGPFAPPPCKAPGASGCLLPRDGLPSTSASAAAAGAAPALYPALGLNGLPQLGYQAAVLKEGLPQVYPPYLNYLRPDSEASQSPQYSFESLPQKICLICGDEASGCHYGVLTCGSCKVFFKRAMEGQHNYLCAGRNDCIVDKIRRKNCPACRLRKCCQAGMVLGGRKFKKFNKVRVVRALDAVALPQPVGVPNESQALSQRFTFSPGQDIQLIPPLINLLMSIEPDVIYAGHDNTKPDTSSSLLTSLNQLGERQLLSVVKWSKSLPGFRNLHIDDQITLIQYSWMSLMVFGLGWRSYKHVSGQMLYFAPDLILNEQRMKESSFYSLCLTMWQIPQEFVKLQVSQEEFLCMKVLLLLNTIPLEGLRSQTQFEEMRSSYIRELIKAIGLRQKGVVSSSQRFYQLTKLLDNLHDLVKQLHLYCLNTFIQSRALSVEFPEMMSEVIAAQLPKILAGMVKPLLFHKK
# Outline: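 PR-UAS-bla HEK 293T cells carrying a UAS-driven beta-lactamase reporter were seeded in medium with 2% charcoal-stripped FBS, preincubated 6 hr at 37C, then exposed to compounds in DMSO for 16 hr; agonism was read by LiveBLAzer B/G FRET fluorescence.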
# [10] = target: Progesterone receptor (Homo sapiens) (UniProt P06401); assay: qHTS assay to identify small molecule antagonists of the progesterone receptor (PR) signaling pathway (AID 1346795; active = well fitted inhibition curve with a large enough effect in the signal ratio in the repeat runs, not every such curve was filed as active; the % refers to the signal ratio; note: potency is the fitted concentration of half-maximal effect)
# Outline: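 PR-UAS-bla HEK293T cells carrying a UAS-driven beta-lactamase reporter were plated in medium with 2% charcoal-stripped FBS and rested 6 hr at 37C. Compounds were added with 1 nM R5020 (final) for 16 hr, then FRET substrate loaded 2 hr at room temperature.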
# [11] = qHTS assay to identify small molecule antagonists of the progesterone receptor (PR) signaling pathway - cell viability counter screen (AID 1346798); note: nearly all actives have a fitted effect of over 50% in size; note: potency is the fitted concentration of half-maximal effect
# Outline: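 PR-UAS-bla HEK293T cells in medium with 2% charcoal-stripped FBS were treated with compounds plus R5020 for 16 hr at 37C. Cell viability was then read by CellTiter-Glo luminescence after 30 min at room temperature in the same wells.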
# [12] = qHTS assay to identify small molecule agonists of the progesterone receptor (PR) signaling pathway - cell viability counter screen (AID 1346799; calls by dose curve; note: nearly all actives have a fitted effect of over 45% in size)
# Outline: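 PR-UAS-bla HEK293T cells, 3,000 per well in medium with 2% charcoal-stripped FBS, were preincubated 6 hr at 37C, then exposed to compounds for 16 hr; viability was read as CellTiter-Glo luminescence after 30 min at room temperature.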
# [13] = qHTS assay to identify small molecule antagonists of the TGF-beta/Smad signaling pathway - cell viability counter screen (AID 1346824); note: nearly all actives have a fitted effect of over 50% in size
# Outline: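 SBE-bla HEK 293T cells, incubated overnight, then compound plus 0.25 ng/mL TGF-beta1 (stock added) for 5 hr at 37 C. Viability was read in the same wells by CellTiter-Glo luminescence after 30 min at room temperature.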
# [14] = qHTS assay to identify small molecule agonists of the TGF-beta/Smad signaling pathway - cell viability counter screen (AID 1346829); note: top concentration of the series differs between compounds; nearly all actives have a fitted effect of over 45% in size
# Outline: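 Tox21 qHTS format: SBE-bla HEK 293T cells treated with DMSO-dissolved compounds for 5 hr; CellTiter-Glo luminescence after 30 min at room temperature.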
# [15] = qHTS assay to identify small molecule agonists of the TGF-beta/Smad signaling pathway (AID 1346859; active = well fitted activation curve with a large enough effect in the signal ratio in the repeat runs, not every such curve was filed as active; the % refers to the signal ratio; note: series mostly up to about 77 µM)
# Outline: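 HEK 293T cells stably carrying a beta-lactamase reporter driven by the Smad binding element were seeded overnight, exposed to DMSO-dissolved compounds for 5 hr at 37 C, 5% CO2, then loaded with FRET substrate for 2 hr at room temperature.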
# [16] = Human pregnane X receptor (PXR) small molecule agonists, qHTS cell viability counter screen (AID 1346977); note: nearly all actives have a fitted effect of over 50% in size; note: potency is the fitted concentration of half-maximal effect
# Outline: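 PXR-Luc HepG2 cells in medium with 5% charcoal-stripped FBS were pre-incubated 5hr, then exposed to compounds for 24hr at 37C. Viability was read in the same wells by CellTiter-Fluor fluorescence, reagent added after 23hr with a 1hr incubation.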
# [17] = target: Androgen receptor (Homo sapiens) (UniProt P10275); assay: qHTS assay to identify small molecule agonists of the androgen receptor (AR) signaling pathway in the presence of an antagonist (AID 1259381; calls by dose curve; note: nearly all actives have a fitted effect of over 15% in size)
# Sequence of Androgen receptor (Homo sapiens) (P10275 whole entry, looked up): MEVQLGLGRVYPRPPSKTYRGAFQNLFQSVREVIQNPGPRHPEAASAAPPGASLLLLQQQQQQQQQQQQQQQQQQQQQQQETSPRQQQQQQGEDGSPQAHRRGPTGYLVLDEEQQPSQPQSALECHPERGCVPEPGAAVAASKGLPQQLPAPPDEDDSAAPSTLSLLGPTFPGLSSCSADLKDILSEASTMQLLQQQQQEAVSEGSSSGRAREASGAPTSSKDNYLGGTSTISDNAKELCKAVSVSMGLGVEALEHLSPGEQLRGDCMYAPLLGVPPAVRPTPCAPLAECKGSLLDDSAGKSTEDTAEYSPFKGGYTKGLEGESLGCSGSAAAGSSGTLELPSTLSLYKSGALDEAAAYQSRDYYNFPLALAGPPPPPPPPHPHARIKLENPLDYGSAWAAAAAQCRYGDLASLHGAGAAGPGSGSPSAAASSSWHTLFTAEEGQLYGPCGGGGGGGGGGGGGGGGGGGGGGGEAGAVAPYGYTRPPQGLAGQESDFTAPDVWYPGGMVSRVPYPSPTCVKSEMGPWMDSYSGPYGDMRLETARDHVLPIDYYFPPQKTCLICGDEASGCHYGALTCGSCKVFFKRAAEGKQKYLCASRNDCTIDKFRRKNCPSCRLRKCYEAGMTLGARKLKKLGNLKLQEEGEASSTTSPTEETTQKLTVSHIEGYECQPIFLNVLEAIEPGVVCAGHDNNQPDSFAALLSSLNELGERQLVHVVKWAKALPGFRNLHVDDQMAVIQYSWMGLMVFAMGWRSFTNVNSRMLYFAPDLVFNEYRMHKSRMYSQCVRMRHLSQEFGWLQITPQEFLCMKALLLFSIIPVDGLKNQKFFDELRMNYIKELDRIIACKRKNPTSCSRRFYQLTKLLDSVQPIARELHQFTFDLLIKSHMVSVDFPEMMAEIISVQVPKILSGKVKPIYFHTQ
# Outline: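 Cells are MDA-kb2 (human breast carcinoma, MMTV-luc, AR/GR responsive). Nilutamide is present at 3.0uM final throughout; compounds are added at 15 concentrations and incubated 16hr at 37C before ONE-Glo luminescence detection.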
# [18] = target: Thyrotropin-releasing hormone receptor (Homo sapiens) (UniProt P34981); assay: qHTS assay to identify small molecule antagonists of the thyrotropin-releasing hormone receptor (TRHR) signaling pathway (AID 1346877; active = well fitted inhibition curve with a large enough effect in the repeat runs, not every such curve was filed as active; note: series mostly up to about 51 µM)
# Sequence of Thyrotropin-releasing hormone receptor (Homo sapiens) (P34981 whole entry, looked up): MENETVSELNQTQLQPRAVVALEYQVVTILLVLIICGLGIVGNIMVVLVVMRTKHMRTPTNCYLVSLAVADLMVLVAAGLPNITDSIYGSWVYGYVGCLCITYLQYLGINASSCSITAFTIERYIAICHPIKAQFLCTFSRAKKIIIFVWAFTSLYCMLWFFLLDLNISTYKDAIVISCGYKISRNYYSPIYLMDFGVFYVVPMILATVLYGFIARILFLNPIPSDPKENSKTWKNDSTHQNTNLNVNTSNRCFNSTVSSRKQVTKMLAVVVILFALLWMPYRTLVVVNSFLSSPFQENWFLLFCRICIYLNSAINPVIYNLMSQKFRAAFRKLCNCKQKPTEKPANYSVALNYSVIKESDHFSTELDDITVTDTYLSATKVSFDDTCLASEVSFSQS
# Outline: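 Cells (TRHR-HEK293) are plated and kept 18 h at 37 °C/5% CO2. A calcium-sensitive dye is added for 2 h, compound follows for 5 min at room temperature, and TRH is then given at 1 nM final.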
# [19] = target: Thyrotropin-releasing hormone receptor (Homo sapiens) (UniProt P34981); assay: qHTS assay to identify small molecule agonists of the thyrotropin-releasing hormone receptor (TRHR) signaling pathway (AID 1346891; calls by dose curve; note: series mostly up to about 58 µM)
# Outline: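 TRHR-expressing HEK293 cells were plated 18 h at 37 °C/5% CO2, loaded with calcium dye 2 h at 37 °C, then given compound in DMSO; fluorescence was read kinetically for 3 min at 1 s intervals.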
# [20] = target: Estrogen receptor (Homo sapiens) (UniProt P03372); assay: qHTS assay to identify small molecule agonists of the estrogen receptor alpha (ER-alpha) signaling pathway in the presence of an antagonist (AID 1259383; calls by dose curve; note: top concentration of the series differs between compounds; nearly all actives have a fitted effect of over 15% in size)
# Sequence of Estrogen receptor (Homo sapiens) (P03372 whole entry, looked up): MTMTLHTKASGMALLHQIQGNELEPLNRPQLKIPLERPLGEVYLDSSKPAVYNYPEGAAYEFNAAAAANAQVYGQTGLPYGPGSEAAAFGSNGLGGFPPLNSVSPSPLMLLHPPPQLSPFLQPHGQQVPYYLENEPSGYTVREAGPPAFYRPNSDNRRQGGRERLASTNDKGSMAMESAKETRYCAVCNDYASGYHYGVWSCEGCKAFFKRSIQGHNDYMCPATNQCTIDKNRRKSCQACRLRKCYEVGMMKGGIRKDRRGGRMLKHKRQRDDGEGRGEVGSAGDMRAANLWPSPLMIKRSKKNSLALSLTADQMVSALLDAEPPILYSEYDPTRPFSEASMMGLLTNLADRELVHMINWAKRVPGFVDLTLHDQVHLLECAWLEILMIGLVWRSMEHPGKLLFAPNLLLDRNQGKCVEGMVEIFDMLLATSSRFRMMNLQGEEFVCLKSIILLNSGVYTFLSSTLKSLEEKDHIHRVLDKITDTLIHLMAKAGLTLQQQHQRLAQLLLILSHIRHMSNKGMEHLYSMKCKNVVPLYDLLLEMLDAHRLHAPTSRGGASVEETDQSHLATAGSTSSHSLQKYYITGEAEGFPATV
# Outline: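 Cells are hormone-deprived for 5 days (charcoal-stripped FBS, no phenol red), plated for 24hr, spiked with 10.0nM ICI-182,780, then dosed at 15 concentrations. After 22hr at 37C, ONE-Glo luminescence reports ERE-luciferase activity.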
Structure (SMILES),Potency [1],Potency [2],Potency [3],Potency [4],Potency [5],outcome [6],Potency [7],Potency [8],Potency [9],Potency [10],Potency [11],Potency [12],Potency [13],Potency [14],outcome [15],Potency [16],Potency [17],Potency [18],Potency [19],Potency [20]
c1ccc(OCC2CO2)cc1 (configuration not stated),inactive,inactive,inactive,inactive,inactive,inactive,inactive,inactive,inactive,inactive,inactive,inactive,inactive,inactive,inactive,inactive,–,–,–,–
CCCCOP(=O)(CCCC)OCCCC,inactive,inactive,inactive,inactive,inactive,–,–,inactive,inactive,inactive,inactive,inactive,inactive,inactive,inactive,inactive,inactive,–,–,–
Cc1cccc(OP(=O)(Oc2cccc(C)c2)Oc2cccc(C)c2)c1,inactive,inactive,inactive,inactive,inactive,inactive,inactive,inactive,inactive,43.3 µM (active),inactive,inactive,inactive,inactive,inactive,inactive,inactive,inactive,inactive,–
CC(C)OC(=O)C(O)(c1ccc(Cl)cc1)c1ccc(Cl)cc1,inactive,30.6 µM (active),inactive,inactive,inactive,inactive,inactive,inactive,–,–,inactive,–,inactive,inactive,–,–,–,inactive,inactive,inactive
O=C(CCl)Nc1ccccc1,inactive,27.3 µM (active),61.1 µM (active),inactive,inactive,inactive,inactive,68.6 µM (active),inactive,–,19.3 µM (active),inactive,inactive,inactive,inactive,61.1 µM (active),inactive,inactive,inactive,inactive
O=[N+]([O-])c1ccc(Oc2ccc(C(F)(F)F)cc2[N+](=O)[O-])cc1,inactive,inactive,inactive,inactive,inactive,inactive,inactive,inactive,inactive,7.7 µM (active),–,–,inactive,inactive,inactive,inactive,–,inactive,inactive,inactive
CCOP(=S)(OCC)SCS(=O)(=O)CC,inactive,inactive,inactive,inactive,–,inactive,inactive,inactive,inactive,inactive,inactive,inactive,–,inactive,–,inactive,inactive,inactive,inactive,inactive

# Source: PubChem BioAssay (Tox21)
